Data on 16 molecules can be found in PubChem BioAssay.

Assay [1] in a line: A549 cell viability effects, profiling panel, calcein-AM fluorescence, 48 h, basal (AID 1162). Particulars: higher = more signal.
Assay [2] is described as follows: adipocyte viability effects, profiling panel, cell-based, 3T3-L1 adipocytes, calcein-AM fluorescence, 48 h, basal (AID 1163). Conditions: 3T3-L1 adipocytes viability, higher = more signal.
The nature of assay [3]: HepG2 cell viability effects, profiling panel, calcein-AM fluorescence, 48 h, basal (AID 1164). Conditions: higher = more signal.
The nature of assay [4]: MM1S cell viability effects, profiling panel, calcein-AM fluorescence, 48 h, basal (AID 1165).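 Note: viability of MM1S multiple myeloma cells under basal unstimulated conditions.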 Conditions: higher = more signal.
The nature of assay [5]: basal RPMI8226 viability, no added stimulus, profiling panel, cell-based, calcein-AM fluorescence, 48 h, PK04 Diversity Set (AID 1166).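 Note: cells grown under basal conditions without added stimulus.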 Conditions: RPMI8226 myeloma viability, higher = more signal.
Assay [6] is described as follows: basal HepG2 mitochondrial membrane potential changes, profiling panel, cell-based, JC-1 fluorescence, 24 h, 100 nL compound (AID 1167). Conditions: higher = more signal.
Assay [7] can be described thus: basal 3T3-L1 adipocyte mitochondrial potential changes, profiling panel, cell-based, JC-1 fluorescence, 3T3-L1 adipocytes, 24 h, 100 nL compound (AID 1168). Conditions: JC-1 mitochondrial fluorescence, higher = more signal, called active from +8 up or from −8 down.
The nature of assay [8]: basal RPMI8226 mitochondrial membrane potential changes, profiling panel, cell-based, JC-1 fluorescence, 24 h, 100 nL compound (AID 1169). Particulars: RPMI8226 myeloma, JC-1 mitochondrial potential fluorescence, higher = more signal.
The nature of assay [9]: basal MM1S mitochondrial membrane potential changes, profiling panel, cell-based, JC-1 fluorescence, 24 h, 100 nL compound (AID 1170). Particulars: higher = more signal.
Assay [10] in a line: A549 lung cancer cell viability effects, profiling panel, resazurin fluorescence, 24 h, PK04 Diversity Set (AID 1171). Particulars: higher = more signal, called active from +8 up or from −8 down. On the technique in general: The colour change of resazurin is a common sign of viable cells or microbes.

Activity calls are given as the source filed them.
Note: test concentration not given here.

Turning to `CON(C)C(=O)c1nnc2c(n1)[nH]c1ccccc12`, the z-score in assay [1] was -0.681; in [2], 0.764; in assay [3], 0.429; in [4] it was -0.342; in [5] it was -0.0375; in [6] it was -0.88. Besides, the z-score in assay [7] was 0.471 (inactive); in assay [8], -0.886; in [9], 0.0753; in [10] it was 0.447 (inactive).

Consider `CCOC(=O)[C@H](Cc1ccccc1)NC(=O)CCC1CC(OC(=O)NCc2cccc3ccccc23)CC2(CCCC(COC(=O)NCCc3ccccc3OC)O2)O1` (stereo not given in full), for which the z-score in [1] was -0.111; in assay [2] it was -0.211; in assay [3], -0.521; in [4], -0.123; in assay [5] it was -1.39; in assay [6], 0.527. The z-score was -0.177 (inactive) in assay [7], -0.0487 in assay [8], -0.193 in assay [9] and 0.737 (inactive) in assay [10].

Regarding `O=C1[C@H]2[C@H]3[C@H](O)[C@H](O)CC(=NOCc4ccccc4)[C@@H]3CC[C@H]2C(=O)N1c1cccc(Oc2ccccc2)c1`, the z-score was 0.794 in assay [1]; -0.746 in assay [2]; -0.505 in assay [3]; 0.213 in assay [4]; 0.3 in assay [5]; -0.231 in [6]. Also, the z-score was -0.145 (inactive) in [7], 0.542 in assay [8], -1.68 in assay [9] and -0.227 (inactive) in assay [10].

For the molecule `CCOC(=O)[C@H](Cc1ccccc1)NC(=O)CCC1CC(OC(=O)NCc2ccc3c(c2)OCO3)CC2(CCCC(COC(=O)NCCOc3ccccc3)O2)O1` (stereo not given in full), the z-score in [1] was -0.794; in [2] it was -0.317; in assay [3], 0.184; in [4], 0.322; in assay [5], 0.0039; in assay [6], 2.45. Moreover, the z-score is 0.808 (inactive) in assay [7], -0.0508 in [8], -1.17 in assay [9] and 0.198 (inactive) in assay [10].

`CC(CCC(=O)OC[C@H]1O[C@H](C#Cc2ccccc2)C=C[C@@H]1Oc1ccc(C)cc1)=NOC(C)CN1CCCc2nc(C)c(C)cc21` (stereo not given in full): the z-score was -0.177 in assay [1]; -0.271 in assay [2]; 0.267 in [3]; -2.18 in [4]; -1.39 in assay [5]; 0.542 in [6]. The z-score in [7] was -2.38 (inactive); in [8], -0.7; in assay [9] it was -0.74; in assay [10], -0.719 (inactive).

Take `O=C1C2=CC[C@H]3C(=O)N(C[C@@H]4CCCO4)C(=O)[C@H]3[C@H]2[C@H](O)[C@@H]2O[C@H]12`: the z-score in assay [1] is 0.144; in assay [2], -0.579; in assay [3], -0.228; in assay [4], -3.11; in [5], -3.32; in [6], -0.549. Besides, the z-score is 0.465 (inactive) in assay [7], -0.836 in assay [8], -3.04 in assay [9] and -0.824 (inactive) in assay [10].

For the molecule `COc1ccc(OC[C@H]2CN3[C@@H](CC[C@@H](C)[C@@H]3c3ccc(Br)cc3)C(=O)O2)cc1`, the z-score in assay [1] is -0.0668; in assay [2] it was 0.0118; in assay [3] it was -0.227; in assay [4] it was 0.829; in [5] it was -1.2; in assay [6], -0.057. For the same molecule, the z-score in assay [7] is -0.187 (inactive); in assay [8], 0.979; in assay [9], 0.381; in assay [10], -0.914 (inactive).

For `COC(=O)[C@H](C)NC(=O)CCC1CC(OC(=O)NCc2cccc3ccccc23)CC2(CCCC(COC(=O)NCCOc3ccccc3)O2)O1` (stereo not given in full), the z-score is -0.13 in assay [1]; 0.151 in [2]; -1.24 in assay [3]; -3.37 in [4]; -3.01 in assay [5]; -0.234 in assay [6]. For the same molecule, the z-score was -0.198 (inactive) in assay [7], -0.458 in [8], -0.463 in [9] and 1.33 (inactive) in assay [10].

`CCc1cc2c(nc1CC)CCN(CCC(C)=NOCC[C@@H]1C=C[C@H](OC(C)=O)[C@@H](COC(C)=O)O1)C2`: the z-score was 0.34 in assay [1]; 0.63 in [2]; 0.679 in assay [3]; -0.47 in assay [4]; 0.123 in [5]; 1.45 in assay [6]. For the same molecule, the z-score in [7] was -1.32 (inactive); in [8], 0.578; in [9], -0.13; in [10], 0.29 (inactive).

As for `COc1ccc(O[C@H]2C=C[C@@H](c3ccccc3)O[C@@H]2COC(=O)NCc2cccc3ccccc23)cc1`, the z-score was 0.152 in assay [1]; 0.0831 in assay [2]; -0.833 in assay [3]; -1.23 in assay [4]; -0.0376 in [5]; 0.194 in assay [6]. In addition, the z-score in [7] is -0.351 (inactive); in assay [8] it was 0.396; in assay [9], -0.225; in [10], 0.618 (inactive).

With `CC(=O)OC[C@H]1O[C@H](CC=NO[C@H](C)c2cn([C@@H]3COC[C@H]3O)nn2)C=C[C@@H]1OC(C)=O`, the z-score in assay [1] was 0.674; in assay [2] it was 0.062; in [3] it was 0.631; in [4], 0.621; in [5], 0.479; in assay [6], 0.00468. For the same molecule, the z-score in [7] is 1.13 (inactive); in assay [8], 0.418; in [9], -0.466; in assay [10] it was -0.145 (inactive).

In the case of `CO[C@@H]1COC(=O)[C@@H]2CCCN2C(=O)[C@@H](C)COC(=O)CCC[C@H]1C`, the z-score in [1] was -0.0294; in assay [2], -0.0132; in assay [3], 0.586; in assay [4], -0.407; in assay [5], 0.498; in assay [6] it was -0.189. In addition, the z-score in assay [7] was -2.2 (inactive); in assay [8] it was -0.0065; in [9], -1.2; in assay [10], -1.07 (inactive).

Turning to `O=C1[C@H]2[C@H]3[C@H](O)[C@H](O)CC(=NO[C@@H]4O[C@H](CO)[C@@H](O)[C@H](O)[C@H]4O)[C@H]3CC[C@H]2C(=O)N1C[C@@H]1CCCO1`, the z-score in assay [1] was 0.676; in assay [2], -0.568; in [3], 0.184; in [4], 0.7; in assay [5] it was 0.269; in assay [6] it was 0.607. Also, the z-score is 0.572 (inactive) in assay [7], 0.39 in assay [8], -1.13 in assay [9] and -0.6 (inactive) in [10].

On to `CCO[C@H](c1cc(OC)cc([N+](=O)[O-])c1OC)[C@H](C)[C@@H](OC)[C@H](C)C=CCC(=O)OC`, for which the z-score was 0.207 in [1]; -0.402 in [2]; 0.513 in assay [3]; 0.0601 in assay [4]; 0.824 in assay [5]; -0.524 in assay [6]. In addition, the z-score in assay [7] was -0.476 (inactive); in [8], -0.441; in [9], -0.236; in [10] it was 0.319 (inactive).

As to `C[C@H]1C=CCC(=O)OC[C@H](C)C(=O)N2CCC[C@H]2C(=O)OC1`, the z-score is -0.531 in assay [1]; -1.21 in [2]; -0.51 in assay [3]; 0.391 in assay [4]; 0.0245 in assay [5]; 0.291 in assay [6]. For the same molecule, the z-score is -0.696 (inactive) in [7], -0.148 in assay [8], -0.828 in [9] and 0.283 (inactive) in [10].

Turning to `C[C@@H](c1ccccc1)N1C(=O)[C@H]2[C@H]3[C@H](O)[C@H](O)CC(=NOC[C@@H](O)COCc4ccco4)[C@H]3CC[C@H]2C1=O`, the z-score was -0.428 in assay [1]; 0.565 in [2]; -0.187 in [3]; 0.352 in [4]; -1.83 in assay [5]; -0.137 in [6]. Moreover, the z-score is -0.387 (inactive) in assay [7], -0.84 in [8], -0.0829 in assay [9] and -0.268 (inactive) in [10].
